The source made the active and inactive calls. Unless noted, the rule behind the calls is not given here.

Assay [1] is described as follows: compounds binding Alexa647 anti-His antibody – biochemical, small-molecule microarray, 635 nm fluorescence, artefact control for SMM control protein annotation, primary screen (AID 1128).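 Note: score merges feature fluorescence with signal-to-noise for each printed compound spot.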 Conditions: higher = more signal.
Assay [2] relates to Human papillomavirus type 1a E7 protein (residues 1-88). Nature of the assay: HPV1a E7 small-molecule binders, primary screen, biochemical, small-molecule microarray, residues 1-88, 635 nm (AID 1129). Conditions: small-molecule microarray binding, fluorescence 635 nm; higher = more signal.
Assay [3] concerns the target Focal adhesion kinase 1 (Homo sapiens) (UniProt Q05397). Nature of the assay: PTK2 protein binding on printed compound slides – biochemical, small-molecule microarray, 635/667 nm fluorescence, BSA, DTT, primary screen (AID 1130).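 Note: composite of spot emission at 667 nm and signal to noise over triplicate slides.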 Conditions: 635 nm fluorescence, higher = more signal.
Assay [4] has as its system Fibrinogen (Alexa647-labelled). Nature of the assay: Alexa647-fibrinogen binding to printed small molecules – biochemical, small-molecule microarray, 635/667 nm fluorescence, artefact control for SMM control-protein annotation, profiling panel (AID 1131).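 Note: z-score merges 667 nm fluorescence with per-spot signal-to-noise over triplicate slides.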 Conditions: fibrinogen-A647 binding fluorescence, higher = more signal.
Assay [5] deals with Follistatin (Homo sapiens) (UniProt P19883). Nature of the assay: FST protein binding to printed compounds – biochemical, small-molecule microarray, 635/667 nm fluorescence, primary screen (AID 1132). The note with it: 635 nm fluorescence, higher = more signal.
Assay [6] deals with Fibroblast growth factor 2 (Homo sapiens) (UniProt P09038). Description: basic fibroblast growth factor binding to printed compounds – biochemical, small-molecule microarray, 635/667 nm fluorescence, primary screen (AID 1133). The note with it: FGF2, fluorescence 635/667, higher = more signal.
Assay [7] in a line: JC-1 mitochondrial potential readout, lung cancer cells – cell-based, A549, JC-1 fluorescence, basal, 24 h, 100 nL, profiling panel (AID 1138).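 Note: A549 lung adenocarcinoma cells under basal conditions with no added stimulus; test concentration not given here.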 Conditions: higher = more signal.
The subject of assay [8] is Lefty1. Nature of the assay: Lefty1 protein binding to printed compounds – biochemical, small-molecule microarray, 635/667 nm fluorescence, primary screen (AID 1139). Conditions: fluorescence 635/667, higher = more signal.
Assay [9] relates to wheat germ agglutinin (Triticum aestivum), Alexa647-labelled. Nature of the assay: Alexa647-WGA lectin binding to printed small molecules – biochemical, small-molecule microarray, 635/667 nm fluorescence, artefact control for SMM control-protein annotation, profiling panel (AID 1140).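 Note: score merges 667 nm feature emission with signal to noise over triplicate slides.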 The note with it: WGA-A647 binding, 635 nm fluorescence, higher = more signal.
The target in assay [10] is Luciferin 4-monooxygenase (Photinus pyralis) (UniProt P08659). Description: inhibition of purified Photinus pyralis luciferase – biochemical, luminescence, purified enzyme, 2006 set, primary screen (AID 1141).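 Note: cell-free assay with purified firefly luciferase at 100 ng per well in PBS; test concentration not given here.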 The note with it: purified firefly luciferase, SteadyGlo luminescence, 30 min; higher = more signal, called active from +8 up or from −8 down.
Assay [11] relates to Wnt5a (protein binding on small-molecule microarray). Nature of the assay: small molecules binding Wnt5a protein – biophysical, small-molecule microarray, 635/667 nm fluorescence, primary screen (AID 1142).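 Note: fluorescence read at 667 nm with signal to noise per printed feature.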 Conditions: 635 nm fluorescence, higher = more signal.
Assay [12] can be described thus: ATP-based viability of Huh7 replicon cells – cell-based, CellTiter-Glo luminescence, basal, 48 h, cytotoxicity control for HCV replication inhibitor project, primary screen (AID 1143).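 Note: Huh7 hepatoma cells carrying a hepatitis C replication reporter with no stimulus; test concentration not given here.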 The note with it: higher = more signal, called active from +8 up or from −8 down.
Assay [13] is described as follows: Pseudomonas biofilm growth suppression – PAO1 strain, BacTiter-Glo luminescence, LB-PBS, primary screen (AID 1144). Conditions: P. aeruginosa PAO1 biofilm, 12 h, higher = more signal.
Assay [14] is described as follows: basal CRE-LacZ reporter activity in PC12 – cell-based, unstimulated, primary screen (AID 1145). The note with it: no forskolin, luminescence, 4.5 h, higher = more signal, called active from +8 up or from −8 down.
Assay [15] is described as follows: forskolin-driven CRE-LacZ activity in PC12 – cell-based, CRE-LacZ reporter, forskolin-stimulated, primary screen (AID 1146).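 Note: PC12 cells with 6xCRE LacZ reporter stimulated by forskolin 10 µM; beta-galactosidase reporter signal reflecting CREB driven transcription.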 The note with it: luminescence, 4.5 h, higher = more signal, called active from +8 up or from −8 down.
The target in assay [16] is Streptavidin (Streptomyces avidinii) (UniProt P22629). Description: compounds binding control protein streptavidin – biophysical, small-molecule microarray, 635/667 nm fluorescence, artefact control for SMM compound annotation, primary screen (AID 1147).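 Note: signal reflects streptavidin binding to arrayed compounds as a control protein.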 The note with it: higher = more signal.
A short description of assay [17]: probe aInhba binding on compound microarray – biochemical, small-molecule microarray, 635/667 nm fluorescence, primary screen (AID 1148).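 Note: score merges 667nm spot fluorescence with signal-to-noise for antibody binding to printed compounds.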 Conditions: higher = more signal.
Assay [18] addresses Torsin-1A (Homo sapiens) (UniProt O14656). Description: TOR1A wild-type binding on microarray – cell lysate, small-molecule microarray, lysate, 635/667 nm, primary screen (AID 1149). The note with it: COS7 hTOR1A-WT lysate, 635 nm fluorescence, higher = more signal.
Assay [19] has the same target. Nature of the assay: torsin A mutant lysate binding on microarrays – cell lysate, small-molecule microarray, COS7 lysate, 635/667 nm fluorescence, primary screen (AID 1150).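 Note: score pools 667 nm emission and signal to noise measuring lysate protein binding.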 Conditions: COS7 hTOR1A mutant lysate, 635 nm fluorescence, higher = more signal.
Assay [20] has as its system Sonic hedgehog protein (Shh). Description: Sonic hedgehog microarray binding compounds – biochemical, small-molecule microarray, 635/667 nm fluorescence, primary screen (AID 1151).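 Note: Shh protein binding to compounds spotted on small-molecule microarray slides; score combines spot fluorescence intensity with signal-to-noise across triplicate slides.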 Conditions: 635 nm fluorescence, higher = more signal.

Sequence of Luciferin 4-monooxygenase (Photinus pyralis) (P08659 whole entry, looked up): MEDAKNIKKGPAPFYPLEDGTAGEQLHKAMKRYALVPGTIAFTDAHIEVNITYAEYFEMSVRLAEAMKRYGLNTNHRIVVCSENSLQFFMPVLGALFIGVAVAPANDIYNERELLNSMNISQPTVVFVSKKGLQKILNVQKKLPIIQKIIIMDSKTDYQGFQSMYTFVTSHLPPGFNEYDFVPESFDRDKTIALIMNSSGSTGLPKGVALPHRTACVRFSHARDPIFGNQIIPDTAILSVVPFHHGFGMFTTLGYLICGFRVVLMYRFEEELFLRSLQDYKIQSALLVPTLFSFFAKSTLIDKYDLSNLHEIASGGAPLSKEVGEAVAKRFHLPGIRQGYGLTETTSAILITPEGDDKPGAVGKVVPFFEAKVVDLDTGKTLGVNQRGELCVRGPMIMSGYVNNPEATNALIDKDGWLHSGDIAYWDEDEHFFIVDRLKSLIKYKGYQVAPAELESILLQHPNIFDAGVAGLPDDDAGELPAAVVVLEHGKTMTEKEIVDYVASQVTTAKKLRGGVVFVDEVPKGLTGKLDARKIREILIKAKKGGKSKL
Sequence of Fibroblast growth factor 2 (Homo sapiens) (P09038 whole entry, looked up): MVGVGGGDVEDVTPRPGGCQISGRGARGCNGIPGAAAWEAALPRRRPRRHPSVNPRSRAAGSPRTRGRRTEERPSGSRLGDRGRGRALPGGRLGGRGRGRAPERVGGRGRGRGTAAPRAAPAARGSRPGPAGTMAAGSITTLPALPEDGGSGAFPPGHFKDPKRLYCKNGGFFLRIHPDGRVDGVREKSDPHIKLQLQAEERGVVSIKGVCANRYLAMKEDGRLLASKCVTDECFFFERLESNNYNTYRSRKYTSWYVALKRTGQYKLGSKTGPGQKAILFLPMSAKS
Sequence of Follistatin (Homo sapiens) (P19883 whole entry, looked up): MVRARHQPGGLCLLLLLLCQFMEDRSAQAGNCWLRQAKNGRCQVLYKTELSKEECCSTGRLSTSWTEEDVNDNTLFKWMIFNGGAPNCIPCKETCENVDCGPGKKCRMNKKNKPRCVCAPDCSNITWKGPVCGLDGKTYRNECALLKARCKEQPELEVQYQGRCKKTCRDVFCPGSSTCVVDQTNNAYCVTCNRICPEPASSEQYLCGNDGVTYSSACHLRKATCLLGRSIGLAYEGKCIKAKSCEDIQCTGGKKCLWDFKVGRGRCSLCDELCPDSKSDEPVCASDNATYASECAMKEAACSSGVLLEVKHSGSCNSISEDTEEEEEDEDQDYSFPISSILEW
Sequence of Torsin-1A (Homo sapiens) (O14656 whole entry, looked up): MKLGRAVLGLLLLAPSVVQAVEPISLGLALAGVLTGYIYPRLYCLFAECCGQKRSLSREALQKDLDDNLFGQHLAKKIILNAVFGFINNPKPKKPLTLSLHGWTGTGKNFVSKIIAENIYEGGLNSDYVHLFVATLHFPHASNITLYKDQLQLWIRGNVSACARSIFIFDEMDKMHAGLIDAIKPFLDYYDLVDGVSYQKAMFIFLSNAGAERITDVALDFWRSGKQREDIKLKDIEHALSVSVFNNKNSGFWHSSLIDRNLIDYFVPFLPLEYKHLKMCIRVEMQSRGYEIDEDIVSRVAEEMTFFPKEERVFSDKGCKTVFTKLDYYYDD
Sequence of Focal adhesion kinase 1 (Homo sapiens) (Q05397 whole entry, looked up): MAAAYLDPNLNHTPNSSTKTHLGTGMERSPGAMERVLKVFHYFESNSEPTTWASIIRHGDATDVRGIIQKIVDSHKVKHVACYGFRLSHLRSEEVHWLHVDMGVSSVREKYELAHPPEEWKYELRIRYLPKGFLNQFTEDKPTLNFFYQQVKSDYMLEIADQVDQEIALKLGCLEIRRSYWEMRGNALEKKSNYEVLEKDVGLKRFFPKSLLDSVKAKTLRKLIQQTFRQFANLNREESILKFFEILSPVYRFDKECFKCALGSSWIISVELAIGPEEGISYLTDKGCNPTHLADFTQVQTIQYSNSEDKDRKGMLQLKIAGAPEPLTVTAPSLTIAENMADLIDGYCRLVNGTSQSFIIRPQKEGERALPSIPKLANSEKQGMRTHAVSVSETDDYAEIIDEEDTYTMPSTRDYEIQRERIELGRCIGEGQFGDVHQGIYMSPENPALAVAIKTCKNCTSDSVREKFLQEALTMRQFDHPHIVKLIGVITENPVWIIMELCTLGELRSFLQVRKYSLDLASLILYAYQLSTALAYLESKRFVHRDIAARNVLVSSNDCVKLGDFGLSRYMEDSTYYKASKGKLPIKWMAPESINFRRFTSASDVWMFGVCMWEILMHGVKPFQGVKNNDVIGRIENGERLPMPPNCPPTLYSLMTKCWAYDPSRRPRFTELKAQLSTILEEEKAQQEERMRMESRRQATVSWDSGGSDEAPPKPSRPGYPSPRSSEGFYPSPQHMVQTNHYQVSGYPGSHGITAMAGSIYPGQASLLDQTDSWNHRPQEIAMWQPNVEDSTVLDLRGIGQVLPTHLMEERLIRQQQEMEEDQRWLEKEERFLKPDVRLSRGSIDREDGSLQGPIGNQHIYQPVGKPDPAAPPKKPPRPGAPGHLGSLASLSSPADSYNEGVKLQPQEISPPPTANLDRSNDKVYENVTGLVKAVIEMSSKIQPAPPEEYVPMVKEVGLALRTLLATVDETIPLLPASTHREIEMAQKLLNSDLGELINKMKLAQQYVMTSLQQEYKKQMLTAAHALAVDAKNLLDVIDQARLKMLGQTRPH
Sequence of Streptavidin (Streptomyces avidinii) (P22629 whole entry, looked up): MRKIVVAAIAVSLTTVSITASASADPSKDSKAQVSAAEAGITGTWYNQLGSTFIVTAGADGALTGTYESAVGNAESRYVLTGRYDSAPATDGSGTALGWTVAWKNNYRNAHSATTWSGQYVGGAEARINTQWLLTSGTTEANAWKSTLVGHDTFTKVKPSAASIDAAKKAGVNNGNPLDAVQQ

For `C=C1C2CC3C(=C4C(CO[C@@H]4[C@H]4CCCN4S(=O)(=O)c4ccccc4[N+](=O)[O-])C4C(=O)N(C)C(=O)C34)CC2C(=O)N1C` (stereo not given in full), the composite z-score was -0.382 in assay [1]; 0.128 in assay [2]; 0.0722 in [3]; 0.412 in assay [4]; 0.482 in assay [5]; 0.425 in assay [6]. In addition, the composite z-score in assay [8] is 0.218; in assay [9], 0.337; in [11], -0.0541; in assay [16], -0.207; in [17], -0.101; in [18], 0.942. For the same compound, the composite z-score in assay [19] came to 0.107; in [20], 0.832. Further, the z-score in assay [7] is 0.225; in assay [10] it was 0.101 (inactive); in assay [12], 0.985 (inactive); in [13], 0.283 (inactive); in [14] it was 3.21 (inactive); in [15], 0.769 (inactive).
Turning to `COC(=O)[C@@]1(Cc2ccc(OC)cc2)[C@H]2c3cc(C(=O)N4CCCC4)n(CCc4cc5ccccc5[nH]4)c3C[C@H]2CN1C(=O)c1ccccc1`, the composite z-score was 2.2 in [1]; 1.25 in assay [2]; 0.832 in assay [3]; 0.98 in assay [4]; 1.18 in assay [5]; 0.754 in assay [6]. The composite z-score in assay [8] was -0.246; in assay [9], 1.05; in assay [11], 0.409; in [16], 1.58; in assay [17] it was 0.352; in assay [18], 0.368. Also, the composite z-score in assay [19] is 1.38; in [20], -0.309. Moreover, the z-score in assay [7] was 1.3; in assay [10], 1.91 (inactive); in assay [12], -1.84 (inactive); in assay [13] it was 0.497 (inactive); in assay [14], -0.189 (inactive); in assay [15], 0.375 (inactive).
For `C=C(CCCC)C(=O)CC[C@@H](OC(=O)c1ccccc1-c1ccccc1C(=O)O)c1cccc(OCCO)c1`, the composite z-score in assay [1] is -0.0724; in assay [2], 0.53; in [3], 0.113; in assay [4], 0.834; in assay [5] it was 1.43; in assay [6], 1.56. For the same compound, the composite z-score in assay [8] was 1.68; in assay [9] it was -0.0168; in assay [11], 0.137; in [16], -0.6; in assay [17], -0.231; in assay [18] it was 0.604. Moreover, the composite z-score in assay [19] was 0.561; in [20] it was 1.68. Also, the z-score in [7] is 0.317; in assay [10], -2.33 (inactive); in assay [12], -0.854 (inactive); in assay [13], 0.194 (inactive); in assay [14], 3.31 (inactive); in assay [15] it was 8.69 (active).
On to `COC(=O)[C@@]1(Cc2ccccc2)[C@H]2c3cc(C(=O)N4CCCC4)[nH]c3C[C@H]2CN1C(=O)c1ccccc1`, for which the composite z-score in assay [1] is 0.886; in assay [2], -0.0205; in [3], 1.24; in assay [4], 0.664; in assay [5], -0.382; in assay [6], -0.757. Also, the composite z-score is -0.826 in assay [8]; -0.129 in [9]; -0.0884 in [11]; 0.255 in assay [16]; 0.192 in assay [17]; 0.223 in assay [18]. Further, the composite z-score in assay [19] is 0.246; in assay [20], -0.786. Moreover, the z-score is 0.709 in assay [7]; 1.18 (inactive) in assay [10]; -0.117 (inactive) in assay [12]; -0.39 (inactive) in [13]; 0.779 (inactive) in assay [14]; 0.283 (inactive) in [15].
For the compound `COCCCNC(=O)[C@@H]1c2ccccc2C(=O)N(Cc2ccccc2C(F)(F)F)[C@H]1c1ccc(CO)cc1`, the composite z-score in assay [1] was -0.175; in assay [2] it was 0.569; in [3] it was 0.278; in assay [4], -0.873; in assay [5] it was -0.211; in assay [6], -0.372. For the same compound, the composite z-score is -0.295 in assay [8]; -0.488 in assay [9]; 0.143 in [11]; -0.194 in assay [16]; 0.0536 in assay [17]; 0.285 in assay [18]. In addition, the figures for the composite z-score in assay [19] and in assay [20] were 0.331 and 0.23, respectively. In addition, the z-score was 2.81 in [7]; -1.26 (inactive) in assay [10]; 0.442 (inactive) in assay [12]; 0.309 (inactive) in assay [13]; -0.385 (inactive) in [14]; -1.45 (inactive) in assay [15].
